Sampled rows, rich in hits. Any-hit rate of the full collection: about 3.4%.
APP 5'UTR act = activates APP 5'UTR luciferase reporter; SH-SY5Y APP 5'UTR luciferase reporter, luminescence; zero percent = DMSO vehicle wells; activation, % at 2 µM; 1% of 190,000 active;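 active = activation above a set limit, based on mean plus 3 SD of controls, cut at about 140% in these data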
ssDAF12 agonist = activates DAF-12 receptor from parasite S. stercoralis | HEK293 ssDAF-12/GRIP1 lit1-tk-luc reporter, luminescence; % of 3 µM dafachronic acid response | activation, % at 6.8 µM | 1% of 370,000 active | AID 652126;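 active = activation above the mean over all tested compounds plus 3 SD, cut at about 0.9% in these data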;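 note: 0% = DMSO-only wells and 100% = 3 µM delta7-dafachronic acid wells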
hcDAF-12 act = activators of H. contortus DAF-12 nuclear receptor. HEK293 hcDAF-12 lit1-tk-luc reporter, luminescence; 0% DMSO, 100% Δ7-dafachronic acid. activation, % at 6.8 µM. 1.4% of 370,000 active;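 active = activation above the mean of all tested compounds plus 3 SD, cut at about 5.5% in these data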;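 note: 100% = response to 3 µM Δ7-dafachronic acid high control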
NF-kB expr up = compounds increasing NF-kB expression in human neuronal cells; NF-kB reporter expression; hits give high values; fold change at 12.5 µM; 1.6% of 190,000 active; in the data active = fold change above about 3.3
hgDAF-12 ag = activates the H. glycines DAF-12 receptor ligand-binding domain; HEK293 GAL4-hgDAF12 UAS-luciferase reporter, agonist luminescence; normalized to butyrate control; activation, % at 6.8 µM; 1.8% of 370,000 active; AID 687014;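 active = activation above a cutoff set at the mean of all screened compounds plus 3 SD, cut at about 10% in these data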;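 note: 0% = DMSO wells and 100% = sodium butyrate wells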
The depositor's hits bear a star; · = no result shown.

SMILES | APP 5'UTR act | ssDAF12 agonist | hcDAF-12 act | NF-kB expr up | hgDAF-12 ag
O=C(Oc1ccc(-c2cnc3ccccc3n2)cc1)c1ccco1 | 80 | 0 | 5.6* | 2.7 | 10
C/C(Cn1cnc([N+](=O)[O-])n1)=N\NC(=O)c1ccncc1 | 5 | -1 | -1 | 0.98 | 0
CCN(c1ccc(NC(=O)COC(=O)c2ccc3ccccc3n2)cc1)C(C)C | -6 | 0.9* | 5 | 1.2 | 5
COc1ccc(OCC(=O)Nc2c(C)ccc3nsnc23)cc1 | · | -1 | -2 | · | -2
CN1CCN(Cc2ccc(OCc3ccccc3)cc2)CC1 | 97 | 0 | 4 | 1.8 | 10
O=C(c1cnc2nc3ccccc3n2c1)c1cc(F)ccc1O | 45 | 0 | 5.6* | · | 7
Cc1ccc(-c2nc3ncccc3o2)cc1N | · | -1 | 5.8* | · | 7
C[C@H]1[C@@H](OC(=O)NCc2ccc(Cl)cc2)CC[C@@]23CCCN2C(=O)CCC[C@@H]13 | · | -1 | 0 | · | -1
O=c1c(Cl)c(Nc2cccc(Cl)c2)cnn1-c1nc2ccccc2s1 | 116 | 0 | 5.9* | 1.9 | 4
O=C(COc1ccc(Br)cc1Br)NC(=O)NC1CCCC1 | 44 | 0 | 5 | 3.4* | 7
O=C(NC(=S)Nc1cccc(O)c1)c1ccco1 | · | 1.7* | 0 | · | 10
C[C@H]1[C@H](NC(=O)c2ccc(Cl)c(C(F)(F)F)c2)CC[C@@]23CCCN2C(=O)CCC[C@@H]13 | · | -2 | -1 | · | -1
CCOC(=O)c1c(C)nc(C)c(C(=O)OCC)c1-c1ccc(O)c(OC)c1 | 19 | 0 | 1 | 3.8* | 1
FC(F)(F)Oc1ccc(Nc2nc3ccccc3o2)cc1 | 77 | 0 | 5.7* | 1.9 | 9
O=C(CSc1nc2ccccc2n1Cc1ccccc1Cl)N/N=C\c1cccc(Oc2ccccc2)c1 | · | -2 | 1 | · | 2
CC1Oc2ccccc2OC1C(=O)Nc1ccccn1 (centres undefined) | 21 | 0 | 6.3* | 0.95 | 3
COC(=O)[C@]12C[C@H](CC(=O)N3CCCCC3)C(=O)N(CCc3ccc(OC)c(OC)c3)C1=C[C@H](C(C)C)O[C@@H]2C1CC1 | · | -1 | -1 | · | 4
COC(=O)C(Cc1c[nH]c2ccccc12)NC(=O)C(=O)c1c[nH]c2ccccc12 (centres undefined) | · | 0 | 5.9* | · | 3
CCCCCCCCS(=O)C1CCS(=O)(=O)C1 (centres undefined) | -5 | -1 | 1 | 1.1 | 0
c1csc(-c2ccc3ccccc3n2)c1 | 43 | 0 | 5 | 2.2 | 8
CC(C)C[C@@H]1COc2cccc(N3CCCC3)c2S(=O)(=O)N1C | · | -2 | -2 | · | -4
COc1cccc(S(=O)(=O)N(C)C[C@@H]2Oc3ncc(Br)cc3C(=O)N([C@H](C)CO)C[C@@H]2C)c1 | · | 1.2* | -2 | · | -3
c1ccc(-c2onc3cc4c(cc23)OCCO4)cc1 | 88 | 0 | 1 | 3.8* | 10
O=C(Cn1nnc(-c2ccncc2)n1)Nc1ccc(F)cc1F | · | -1 | -2 | · | -2
Cc1ccc(CNC(=O)Nc2ccccc2)c(C)c1 | · | 0 | 1 | · | 13*
SMILES | APP 5'UTR act | ssDAF12 agonist | hcDAF-12 act | NF-kB expr up | hgDAF-12 ag
COc1ccc(OCC(=O)Nc2ccc3c(c2)CCC3)cc1 | · | -1 | 1 | · | 0
CCC(C)Sc1nc2c([nH]c3ccccc32)c(=O)n1C (centres undefined) | 4 | 3.1* | 4 | 1.2 | 4
COc1cc(C)ccc1OCc1cc(C(=O)N2CCCCCCC2)no1 | · | 1 | 2 | · | 9
c1ccc(-c2cc3ccccc3[nH]2)cc1 | · | 0 | 2 | · | 4
Cc1ccccc1NC(=O)c1onc2c1CCCC2 | 94 | 0 | 3 | 3.6* | 10
CN(C)/C=C(\C#N)c1nc2ccccc2[nH]1 | 15 | 0 | -1 | 1.4 | 2
O=C1c2ccccc2NC(c2cnc3ccccc3n2)N1O (centres undefined) | 74 | 0 | 6 | 6.9* | 8
Cc1ccc(OC(=O)C2c3ccccc3Oc3ccccc32)cc1C | 21 | -1 | -2 | 4.6* | -1
O=C(Nc1ccc2c(c1)C(=O)OC2)c1ccc(Cl)cc1 | · | -1 | 0 | · | 2
CCCN(CC1CC1)C(=O)CNc1nnnn1-c1ccccc1 | · | -1 | -2 | · | 4
Cc1cc(OCC(=O)Nc2ccccc2C)no1 | · | -2 | 0 | · | 2
Cc1ccccc1Cn1cc(COC(=O)Nc2ccc(F)cc2)nn1 | · | 0 | 2 | · | 0
COC(=O)c1ccc(CN2CC3CC(c4ccccc4)N4CCCC34C2=O)cc1 (centres undefined) | · | -1 | 1 | · | -1

Screens as filed in PubChem BioAssay.
